Source: PubChem (National Center for Advancing Translational Sciences (NCATS))
Hits are enriched below; roughly 2.4% of the tested compounds scored in any of these assays.
D2 ag-1: agonists of human D2 dopamine receptor (beta-arrestin). DiscoveRx PathHunter D2 beta-arrestin, luminescence, 90 min; 100% = 57 uM dopamine signal. activation, % (test concentration not listed). P14416. actives 0.084% (n = 360,000). AID 624465; in the data active = activation above about 40%; inconclusive = between about 15% and that limit
Target sequence (P14416 whole entry, looked up): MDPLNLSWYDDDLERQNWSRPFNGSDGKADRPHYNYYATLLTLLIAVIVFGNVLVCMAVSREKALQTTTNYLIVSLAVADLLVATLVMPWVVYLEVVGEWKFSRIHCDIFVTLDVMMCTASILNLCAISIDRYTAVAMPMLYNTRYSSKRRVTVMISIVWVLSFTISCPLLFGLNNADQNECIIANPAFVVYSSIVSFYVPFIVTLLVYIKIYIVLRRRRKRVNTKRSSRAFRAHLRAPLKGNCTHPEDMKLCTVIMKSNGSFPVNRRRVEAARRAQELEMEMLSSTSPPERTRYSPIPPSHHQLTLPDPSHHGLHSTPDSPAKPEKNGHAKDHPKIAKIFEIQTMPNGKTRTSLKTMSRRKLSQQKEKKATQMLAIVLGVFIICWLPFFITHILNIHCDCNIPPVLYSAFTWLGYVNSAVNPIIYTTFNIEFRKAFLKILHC
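DiscoveRx PathHunter D2 beta-arrestin cells (2,100/well) attached overnight, then compound-stimulated 90 min at 37 C in HBSS/10 mM HEPES/0.1% Tween-20 buffer; beta-galactosidase complementation read by luminescence after 1 h at ambient temperature. Dopamine 57 uM final (EC100) as control.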
D2 PAM-1: D2 dopamine receptor (human) potentiation. actives 0.34% (n = 340,000). HEK293 T-REx D2, calcium flux, EC20 dopamine potentiation. AID 485347. potentiation, % at 10 µM;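 active = potentiation over 3 SD above the plate norm, cut at about 30% in these data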
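Using a no-wash calcium dye in inducible, force-coupled HEK293 Trex cells expressing D2, we tracked fluorescence each second for 180 s after compound, then for 180 s after EC20 dopamine to detect augmented signalling.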
D2 PAM-2: human D2 receptor positive allosteric modulation | DiscoveRx D2 beta-arrestin cells, luminescence, 90 min; 100% = 57 uM dopamine signal | potentiation, % (concentration not given with the values) | P14416 | actives 0.23% (n = 360,000); in the data active = potentiation above about 50%; inconclusive = mostly about 30% to 49%
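PathHunter beta-arrestin assay in DiscoveRx D2 cells. Compounds were added with an EC20 of dopamine (50 nM final) for 90 min at 37 deg C. Luminescence was read 1 h after detection reagent, with 57 uM dopamine as the EC100 control.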
D2 ag-2: activates the human D2 dopamine receptor; activation, % at 2 µM; P14416; AID 485358; actives 0.53% (n = 340,000); HEK293 T-REx D2 cells, calcium flux agonist mode;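 active = activation over 3 SD above normal in the single-dose calcium agonist read, cut at about 30% in these data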
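In this primary screen, compounds producing a positive calcium signal within 180 s of addition to tetracycline-induced, force-coupled HEK293 Trex D2 cells are flagged; cells are dye-loaded with a no-wash calcium kit beforehand.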
D2 antagonist: antagonizes the human D2 dopamine receptor; P14416; actives 2% (n = 340,000); AID 485344; HEK293 TREx D2 cells, calcium flux, dopamine EC80; inhibition, % at 10 µM; in the data active = inhibition above about 30%; inactive = below that, where a call was filed
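Compounds are added to dye-loaded, induced HEK293 T-REx cells coupled to calcium release via D2; after a 3 min kinetic read an EC80 dopamine stimulus is given and fluorescence is recorded for 3 more min.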
D3 ag: activates human D3 dopamine receptor beta-arrestin recruitment; DiscoveRx D3 beta-arrestin cells, luminescence, 90 min; actives 4% (n = 2,300); Potency, µM (series often up to 76.9 µM), usual class: activators; AID 720506; shares compounds with D2 ag-2; also: nearly all actives have a fitted effect of over 70% in size
D2 ag-3: activates human D2 dopamine receptor in D3 counterscreen; shares compounds with D2 ag-2; DiscoveRx PathHunter D2 beta-arrestin, luminescence, 90 min; response scale: percent relative to full dopamine signal; Potency, µM (titrated, usually from 76.9 µM), usual class: activators; actives 5.9% (n = 2,300); AID 720507; also: nearly all actives have a fitted effect of over 70% in size
Numbers stand for hits; – = inactive; ? = inconclusive; · = no result given. Unless noted, calls follow the shape of the dose curve; as a rule, active = well fitted activation curve with a large enough effect; inconclusive = small, poorly fitted or top-dose-only effect; inactive = flat fitted curve, though single readings scatter.

SMILES | D2 ag-1 | D2 PAM-1 | D2 PAM-2 | D2 ag-2 | D2 antagonist | D3 ag | D2 ag-3
COc1ccc(-n2c(C)cc(C)c(C(C)=O)c2=S)cc1 | – | – | – | 54 | – | – | –
CCOc1ccc(NC(=O)c2c[nH]n3c(=O)cc(C4CCN(C(=O)OC(C)(C)C)CC4)nc23)cc1 | – | – | – | – | – | – | –
CCSc1nnc(NC(=O)c2c(C)noc2C)s1 | – | – | – | – | – | · | ·
COc1cc(OC)c(OC)cc1CCC(C)NCCC(c1ccccc1)c1ccccc1 (centres undefined) | – | – | – | 50 | 49 | – | ?
CCOc1ccc(NC(=O)CN2CCN(Cc3ccccc3)S2(=O)=O)cc1 | · | – | · | – | · | · | ·
O=C(NCCc1ccccc1)c1nc2nc(-c3cccs3)cc(C(F)(F)F)n2n1 | – | – | – | – | 40 | – | –
Cc1ccc2occ(CC(=O)N(Cc3ccccc3Cl)C3CCS(=O)(=O)C3)c2c1 (centres undefined) | · | – | · | – | · | · | ·
O=C(CCc1nnc2n(Cc3ccc(Cl)cc3)c(=O)c3ccccc3n12)N1CCN(c2ccccn2)CC1 | – | – | – | – | – | · | ·
CN(C)Cc1c(C(=O)Nc2ccccc2)[nH]c2ccccc12 | – | – | – | – | 45 | – | –
COc1ccc(CN2CCN(Cc3c[nH]c4ccccc34)CC2)cc1OC | – | · | – | · | · | · | ·
Clc1cccc(CN2CCC(Cc3ccccc3)CC2)c1 | – | · | – | · | · | · | ·
COc1ccc(C(=O)Nc2cc(-c3cccc(C)c3)nn2-c2ccccc2)cc1 | · | – | · | – | · | · | ·
CCOC(=O)N1CCC(N2CCN(Cc3ccc(F)c(F)c3)C(CCO)C2)CC1 (centres undefined) | – | – | – | 40 | – | – | –
CCCN(CCC)S(=O)(=O)c1ccc(C(=O)OCCN2C(=O)c3cccc4c(N5CCOCC5)ccc(c34)C2=O)cc1 | – | – | – | 62 | – | – | –
COc1ccc(NC(=O)C2(C)CCN2C2Cc3ccccc3C2)cc1OC (centres undefined) | – | · | – | · | · | · | ·
CC1CN(C(=O)c2ccc(NS(=O)(=O)c3cccc(Cl)c3)cc2)CC(C)O1 (centres undefined) | – | – | – | – | – | – | –
CN(CC(=O)Nc1ccc(Cl)c(C(F)(F)F)c1)C(=O)C1CC(=O)N(CCc2ccccc2)C1 (centres undefined) | – | – | – | – | – | – | –
CN(CC1COCCO1)C(=O)c1cc(COc2c(F)cccc2F)on1 (centres undefined) | – | – | – | – | – | · | ·
COc1ccccc1NC(=O)CSc1nnc(-c2nonc2NC(C)=O)n1-c1ccccc1 | · | – | · | – | · | · | ·
COCCN(C(=O)C1CCN(C(=O)c2ccccc2C)CC1)c1c(N)n(CC(C)C)c(=O)[nH]c1=O | – | – | – | – | – | – | –
CSC1=NC=C(C#N)C2=NC(c3c(Cl)cccc3Cl)NN12 (centres undefined) | – | · | – | · | · | · | ·
O=S(=O)(NCC(c1ccc2c(c1)OCO2)N1CCN(c2ccccc2)CC1)c1ccccc1 (centres undefined) | ? | – | – | 71 | 80 | – | ?
COc1ccc(CNC(=O)c2cc3cccc4c3n2CC(C)S4)cc1OC (centres undefined) | · | – | · | – | · | · | ·
O=C(c1ccco1)N1CCN(CCCCOc2ccc(F)cc2)CC1 | ? | · | – | · | · | 1µM | ?
CCOc1ccc(OCC)c(NS(=O)(=O)c2c(C(=O)N3CCCCCC3)c(C)n(C)c2C)c1 | · | – | · | · | · | · | ·
SMILES | D2 ag-1 | D2 PAM-1 | D2 PAM-2 | D2 ag-2 | D2 antagonist | D3 ag | D2 ag-3
O=c1[nH]c(N/N=C/c2ccccc2Br)nnc1-c1ccccc1 | – | – | – | – | – | · | ·
O=C(NCCc1ccccc1)C1CC(=O)N(C2CCCC2)C1 (centres undefined) | – | – | – | – | – | · | ·
O=C(O)/C(=C\c1cccc(O)c1)c1ccc(S(=O)(=O)N2CCCC2)s1 | – | – | – | – | 42 | – | –
Cc1oc(-c2ccccc2F)nc1CSCC(=O)NCCc1ccccc1 | · | – | · | · | · | · | ·
COc1ccccc1C(=O)Nc1ccnn1C1CCN(CCCc2ccccc2)CC1 | – | – | – | – | 32.8 | – | –
CCOC(=O)c1cccc(OCC(O)CNCCOc2ccccc2F)c1 (centres undefined) | 47 | – | – | 81 | 83 | – | ?
Cc1ccc2nc3cc([N+](=O)[O-])cc([N+](=O)[O-])c3cc2c1 | – | · | – | – | – | · | ·
C=CCn1c(SCC(=O)NCC(c2ccccc2)N(C)C)nnc1C1CCCCC1 (centres undefined) | – | – | – | – | – | – | –
COC(=O)C1CCN(CC(=O)Nc2ccc(C(=O)Nc3ccccc3OC)cc2)CC1 | ? | – | – | 62 | – | – | ?
Cn1c(CCN2CCN(c3ccccn3)CC2)nc2cc(NS(=O)(=O)c3ccccc3)ccc21 | – | · | – | · | · | ? | ?
CC1=CC(C)C(/C=N/N=C(N)N)C(C)C1 (centres undefined) | – | – | – | – | – | – | –
O=C(Nc1ccc(C(=O)NCCCN2CCN(c3ccccc3)CC2)cc1)C1=CSCCO1 | 44 | – | – | 82 | 81 | – | ?
O=C(CSc1ncnc2scc(-c3ccccc3)c12)N1CCN(Cc2ccc3c(c2)OCO3)CC1 | ? | – | – | 74 | 70 | – | ?
Brc1cccc(OCCN2CCc3ccccc3C2)c1 | – | – | – | 52 | 96 | – | –
CCn1c(=O)c2cc(C(=O)N(CCCOC(C)C)Cc3ccco3)sc2c2ccccc21 | · | – | · | – | · | · | ·
COc1ccc(CCNC(=O)c2cc(Nc3cc(C)cc(C)c3)nc3ccccc23)cc1OC | · | – | · | – | · | · | ·
COc1ccc(OCC(=O)N/N=C\c2ccco2)cc1 | – | – | – | – | – | · | ·
Cc1cc(NC(=O)CSCC(=O)Nc2cc(Cl)ccc2N2CCN(C)CC2)no1 | – | – | – | – | – | – | –
O=C(Nc1ccnn1C1CCN(CCCc2ccccc2)CC1)c1ccccc1 | – | – | – | – | 43.6 | – | –
COc1ccccc1-c1nn(CCC(=O)Nc2cccc(C(C)=O)c2)c2nc(C)cc(C)c12 | · | – | · | – | · | · | ·
COc1ccccc1CNC(=O)CSc1nc(=O)[nH]c2c1CCCC2 | · | – | · | – | · | · | ·
Cc1ccc(C(c2sc3nc(-c4ccco4)nn3c2O)N2CCCCC2)cc1 (centres undefined) | · | – | · | – | · | · | ·
COc1ccccc1N1CCN(C(=O)C2CCN(C(=O)c3ccccc3Cl)CC2)CC1 | – | – | – | – | – | · | ·
